Laboratory results as given in ChEMBL document CHEMBL3988442, “University of Dundee, Small-Polar-MMV Screening Library” (2021).
For some of these results: Results with a measured potency or affinity are listed apart.

What was measured:
Design in all cases: scale not given: direction of the effect not stated beside the values
[1] = biological target: Protein translocase subunit SecA (Escherichia coli (strain K12)) (UniProt P10408); assay: Assay to Identify E. coli SecA ATPase Inhibitors; assay type: functional; settings: 30 µM
Sequence of Protein translocase subunit SecA (Escherichia coli (strain K12)) (P10408 whole entry): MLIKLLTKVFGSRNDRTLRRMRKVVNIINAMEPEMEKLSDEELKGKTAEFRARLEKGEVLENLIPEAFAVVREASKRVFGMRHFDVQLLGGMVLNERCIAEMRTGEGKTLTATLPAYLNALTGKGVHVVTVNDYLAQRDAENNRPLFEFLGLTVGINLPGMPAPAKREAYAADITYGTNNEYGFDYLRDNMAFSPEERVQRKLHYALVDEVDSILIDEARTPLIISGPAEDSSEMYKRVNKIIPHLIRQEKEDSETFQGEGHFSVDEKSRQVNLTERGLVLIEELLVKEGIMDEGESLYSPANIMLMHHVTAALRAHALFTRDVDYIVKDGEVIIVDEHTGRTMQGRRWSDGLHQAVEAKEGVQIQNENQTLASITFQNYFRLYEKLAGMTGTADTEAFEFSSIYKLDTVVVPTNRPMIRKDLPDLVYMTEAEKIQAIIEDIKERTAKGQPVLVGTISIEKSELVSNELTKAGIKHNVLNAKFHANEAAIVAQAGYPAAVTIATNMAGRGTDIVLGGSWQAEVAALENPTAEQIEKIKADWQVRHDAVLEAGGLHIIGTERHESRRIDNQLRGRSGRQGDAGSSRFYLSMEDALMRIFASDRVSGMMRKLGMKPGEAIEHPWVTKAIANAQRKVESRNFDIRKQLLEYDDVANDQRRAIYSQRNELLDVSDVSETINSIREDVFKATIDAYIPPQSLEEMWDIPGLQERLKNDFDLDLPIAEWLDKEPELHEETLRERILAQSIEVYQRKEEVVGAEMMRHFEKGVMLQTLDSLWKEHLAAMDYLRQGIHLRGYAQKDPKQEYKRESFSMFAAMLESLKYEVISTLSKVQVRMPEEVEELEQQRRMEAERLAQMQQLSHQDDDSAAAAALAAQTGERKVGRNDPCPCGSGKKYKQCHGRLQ

[2] = biological target: T1, Ubiquitin-activating enzyme e1, putative (Leishmania donovani (strain BPK282A1)) (UniProt E9BSI1); assay: Leishmania donovani Ubiquitin Activating Enzyme (LdE1); assay type: functional; settings: 30 µM
T1 sequence (whole entry): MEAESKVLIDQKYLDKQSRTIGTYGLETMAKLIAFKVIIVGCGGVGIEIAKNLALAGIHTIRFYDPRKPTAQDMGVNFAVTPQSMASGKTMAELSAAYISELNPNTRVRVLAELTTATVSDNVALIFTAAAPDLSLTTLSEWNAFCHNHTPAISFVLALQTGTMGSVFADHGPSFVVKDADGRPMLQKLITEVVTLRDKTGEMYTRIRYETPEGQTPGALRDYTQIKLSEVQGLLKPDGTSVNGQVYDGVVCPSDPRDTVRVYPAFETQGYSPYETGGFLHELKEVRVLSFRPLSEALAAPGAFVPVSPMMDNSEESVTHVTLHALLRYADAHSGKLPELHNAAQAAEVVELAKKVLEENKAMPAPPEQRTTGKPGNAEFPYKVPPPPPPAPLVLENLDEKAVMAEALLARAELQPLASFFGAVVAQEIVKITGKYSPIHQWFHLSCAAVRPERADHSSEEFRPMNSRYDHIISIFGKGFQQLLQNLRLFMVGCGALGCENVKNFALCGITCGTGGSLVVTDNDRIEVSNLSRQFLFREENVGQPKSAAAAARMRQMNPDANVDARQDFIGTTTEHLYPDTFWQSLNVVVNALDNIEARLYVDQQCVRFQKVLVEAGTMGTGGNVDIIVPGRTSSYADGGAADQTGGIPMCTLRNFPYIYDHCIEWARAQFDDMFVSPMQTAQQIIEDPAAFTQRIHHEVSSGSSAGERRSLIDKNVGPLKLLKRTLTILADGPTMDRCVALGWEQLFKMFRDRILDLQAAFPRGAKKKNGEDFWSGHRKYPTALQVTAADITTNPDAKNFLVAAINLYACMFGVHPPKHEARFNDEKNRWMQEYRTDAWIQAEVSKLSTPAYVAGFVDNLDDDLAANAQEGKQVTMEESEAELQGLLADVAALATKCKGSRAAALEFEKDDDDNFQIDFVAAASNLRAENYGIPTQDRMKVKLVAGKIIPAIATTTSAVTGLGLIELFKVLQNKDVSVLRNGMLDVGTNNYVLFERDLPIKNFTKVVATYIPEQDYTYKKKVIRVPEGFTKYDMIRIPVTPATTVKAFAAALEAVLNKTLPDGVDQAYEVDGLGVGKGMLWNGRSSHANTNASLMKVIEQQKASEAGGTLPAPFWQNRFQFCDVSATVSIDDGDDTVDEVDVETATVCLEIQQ

[3] = biological target: AMP-activated protein kinase, AMPK (Homo sapiens) (UniProt P54646+O43741+P54619+Q9UGJ0+Q9Y478+Q13131+Q9UGI9); assay: AMP-dependent Kinase enzyme assay. An in vitro enzyme assay that detects ADP turnover that is directly proportional to AMPK activity. This uses naive AMPK that is activated during the assay with MK-8722; assay type: functional; settings: 30 µM
[4] = biological target: Sialic acid-binding Ig-like lectin 9 (Homo sapiens) (UniProt Q9Y336); assay: Hs-Siglec9 ALPHAscreen SOP 20170721; settings: 10 µM
Sequence of Sialic acid-binding Ig-like lectin 9 (Homo sapiens) (Q9Y336 whole entry): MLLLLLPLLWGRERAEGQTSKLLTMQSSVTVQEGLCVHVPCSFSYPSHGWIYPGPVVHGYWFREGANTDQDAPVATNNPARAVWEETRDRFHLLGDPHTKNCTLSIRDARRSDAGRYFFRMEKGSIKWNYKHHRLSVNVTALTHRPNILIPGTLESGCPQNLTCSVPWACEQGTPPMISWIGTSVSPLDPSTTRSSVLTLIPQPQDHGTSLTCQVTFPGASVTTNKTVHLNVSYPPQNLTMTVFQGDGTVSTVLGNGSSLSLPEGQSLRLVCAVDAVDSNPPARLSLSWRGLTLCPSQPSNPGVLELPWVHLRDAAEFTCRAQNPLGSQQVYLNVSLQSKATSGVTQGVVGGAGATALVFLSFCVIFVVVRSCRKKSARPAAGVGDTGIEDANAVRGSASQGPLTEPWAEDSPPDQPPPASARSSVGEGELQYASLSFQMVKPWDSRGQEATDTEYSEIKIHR

[5] = test system: Trypanosoma cruzi; assay: Trypanosoma cruzi phosphomannomutase and mannose-1-phosphate guanylyltransferase assay; assay type: functional; settings: 10 µM
[6] = biological target: T2, Arginase-2, mitochondrial (Homo sapiens) (UniProt P78540); assay: in vitro enzyme assay to detect the production of urea directly proportional to the activity of Arginase II; assay type: functional; settings: 33.3 µM; further: in the data most compounds retested in dose-response had high values
T2 sequence (whole entry): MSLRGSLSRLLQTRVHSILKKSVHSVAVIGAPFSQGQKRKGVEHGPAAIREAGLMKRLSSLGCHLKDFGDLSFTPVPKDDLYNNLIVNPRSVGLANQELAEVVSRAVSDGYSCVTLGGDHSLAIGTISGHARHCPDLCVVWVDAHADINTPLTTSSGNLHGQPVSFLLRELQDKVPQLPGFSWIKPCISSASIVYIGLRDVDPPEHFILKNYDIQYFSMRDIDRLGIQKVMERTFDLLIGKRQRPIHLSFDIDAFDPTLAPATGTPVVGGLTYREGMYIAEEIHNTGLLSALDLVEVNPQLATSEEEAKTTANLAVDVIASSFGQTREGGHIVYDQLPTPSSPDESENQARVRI

[7] = biological target: T3, Proteasome subunit beta (Trypanosoma cruzi) (UniProt O96673); assay: Trypanosoma cruzi proteasome chymotrypsin-like activity (TcProtChymo) assay.; further: in the data most compounds retested in dose-response had high values; assay type: functional; settings: 9.37 µM
T3 sequence (whole entry): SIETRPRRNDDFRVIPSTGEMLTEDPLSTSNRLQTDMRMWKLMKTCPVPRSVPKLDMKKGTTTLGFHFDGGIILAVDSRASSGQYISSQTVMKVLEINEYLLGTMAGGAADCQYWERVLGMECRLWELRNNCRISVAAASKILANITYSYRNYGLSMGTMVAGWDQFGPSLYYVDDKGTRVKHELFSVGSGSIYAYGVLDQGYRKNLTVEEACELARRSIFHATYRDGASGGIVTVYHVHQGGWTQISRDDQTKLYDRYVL

[8] = species: Homo sapiens; assay: To identify inhibition of the IFN signalling (Jak-Stat) pathway via expression of an eGFP reporter gene under the control of an IFN-stimulated response element (ISRE) containing MxA promoter.; assay type: functional; settings: 30 µM
[9] = biological target: T4, Tyrosyl-tRNA synthetase, putative (Trypanosoma cruzi (strain CL Brener)) (UniProt Q4DSP6); assay: Trypanosoma cruzi tyrosyl tRNA synthetase (TcYRS) _High Tyrosine SOP; assay type: functional; settings: 30 µM; further: in the data most compounds retested in dose-response had high values
T4 sequence (whole entry): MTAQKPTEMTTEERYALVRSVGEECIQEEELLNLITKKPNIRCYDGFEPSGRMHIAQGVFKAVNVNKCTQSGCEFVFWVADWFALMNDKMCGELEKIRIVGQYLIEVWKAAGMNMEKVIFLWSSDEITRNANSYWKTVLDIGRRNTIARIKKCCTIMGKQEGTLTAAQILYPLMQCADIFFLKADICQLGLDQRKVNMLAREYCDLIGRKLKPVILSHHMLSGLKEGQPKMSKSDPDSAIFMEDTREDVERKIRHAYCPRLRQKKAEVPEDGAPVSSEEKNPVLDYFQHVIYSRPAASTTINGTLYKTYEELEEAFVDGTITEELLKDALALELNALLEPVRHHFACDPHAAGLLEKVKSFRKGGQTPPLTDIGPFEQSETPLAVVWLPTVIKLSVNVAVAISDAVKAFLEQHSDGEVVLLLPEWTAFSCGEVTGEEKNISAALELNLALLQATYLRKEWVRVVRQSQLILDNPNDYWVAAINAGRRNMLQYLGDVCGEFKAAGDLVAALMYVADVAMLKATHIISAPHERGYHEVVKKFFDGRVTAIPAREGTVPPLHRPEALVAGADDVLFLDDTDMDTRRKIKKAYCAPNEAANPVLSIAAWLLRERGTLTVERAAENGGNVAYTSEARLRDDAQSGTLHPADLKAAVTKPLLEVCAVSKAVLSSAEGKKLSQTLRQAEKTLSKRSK

[10] = biological target: T4, Tyrosyl-tRNA synthetase, putative (Trypanosoma cruzi (strain CL Brener)); assay: Trypanosoma cruzi tyrosyl tRNA synthetase (TcYRS) SOP; assay type: functional; settings: 30 µM
[11] = biological target: Chromo domain-containing protein 1 (Saccharomyces cerevisiae (strain ATCC 204508 / S288c) (Baker's yeast)) (UniProt P32657); assay: ScCHD-1 Enzyme Inhibition Assay; assay type: functional; settings: 30 µM; further: in the data most compounds retested in dose-response had high values
Sequence of Chromo domain-containing protein 1 (Saccharomyces cerevisiae (strain ATCC 204508 / S288c) (Baker's yeast)) (P32657 whole entry, the tested form may be a part): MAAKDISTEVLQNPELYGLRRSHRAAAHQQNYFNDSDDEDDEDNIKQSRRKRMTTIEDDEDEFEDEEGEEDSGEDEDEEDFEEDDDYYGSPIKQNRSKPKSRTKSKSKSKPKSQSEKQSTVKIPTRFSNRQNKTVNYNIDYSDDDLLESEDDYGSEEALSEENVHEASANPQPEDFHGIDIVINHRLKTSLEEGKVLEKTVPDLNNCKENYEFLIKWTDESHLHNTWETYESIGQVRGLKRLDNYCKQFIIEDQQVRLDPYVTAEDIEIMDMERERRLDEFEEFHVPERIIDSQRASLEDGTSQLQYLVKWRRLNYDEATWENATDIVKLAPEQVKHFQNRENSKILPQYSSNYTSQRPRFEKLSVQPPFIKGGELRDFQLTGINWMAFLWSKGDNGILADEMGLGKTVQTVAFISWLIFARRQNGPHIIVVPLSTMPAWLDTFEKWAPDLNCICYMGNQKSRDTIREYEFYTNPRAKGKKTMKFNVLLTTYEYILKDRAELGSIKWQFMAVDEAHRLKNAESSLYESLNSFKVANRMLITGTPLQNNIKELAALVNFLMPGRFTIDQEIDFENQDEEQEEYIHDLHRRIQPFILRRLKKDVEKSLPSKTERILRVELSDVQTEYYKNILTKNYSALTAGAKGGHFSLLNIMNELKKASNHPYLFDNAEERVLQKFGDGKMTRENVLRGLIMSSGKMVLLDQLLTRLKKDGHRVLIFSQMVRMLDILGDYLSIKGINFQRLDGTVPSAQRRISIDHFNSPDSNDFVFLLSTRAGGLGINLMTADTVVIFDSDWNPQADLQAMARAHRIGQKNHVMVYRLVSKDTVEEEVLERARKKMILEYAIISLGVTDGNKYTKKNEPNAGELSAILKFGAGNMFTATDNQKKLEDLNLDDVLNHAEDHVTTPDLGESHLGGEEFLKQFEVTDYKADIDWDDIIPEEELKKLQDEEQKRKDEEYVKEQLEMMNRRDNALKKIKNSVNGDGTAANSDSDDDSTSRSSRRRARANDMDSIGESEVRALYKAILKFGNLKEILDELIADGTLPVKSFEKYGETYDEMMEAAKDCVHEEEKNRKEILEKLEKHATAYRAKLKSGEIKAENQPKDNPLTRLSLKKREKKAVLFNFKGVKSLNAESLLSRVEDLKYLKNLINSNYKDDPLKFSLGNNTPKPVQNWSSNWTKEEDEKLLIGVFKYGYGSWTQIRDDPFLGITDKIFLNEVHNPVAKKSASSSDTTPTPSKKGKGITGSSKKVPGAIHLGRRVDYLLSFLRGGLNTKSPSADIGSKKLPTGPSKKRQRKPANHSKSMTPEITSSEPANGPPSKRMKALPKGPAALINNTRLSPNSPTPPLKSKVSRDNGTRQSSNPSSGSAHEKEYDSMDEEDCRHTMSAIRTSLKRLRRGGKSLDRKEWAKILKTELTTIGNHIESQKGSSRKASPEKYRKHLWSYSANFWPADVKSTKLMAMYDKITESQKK

Row | SMILES | Percent Effect [1] [%] | Percent Effect [2] [%] | Percent Effect [3] [%] | Percent Effect [4] [%] | Percent Effect [5] [%] | Percent Effect [6] [%] | Percent Effect [7] [%] | Percent Effect [8] [%] | Percent Effect [9] [%] | Percent Effect [10] [%] | Percent Effect [11] [%]
1 | Cn1ccc(CN2CCC(OCCc3ccccc3)CC2)cc1=O | -2.81 | 0 | -1.45 | -0.922 | -4.87 | 4.98 | -5.41 | 29.9 | 0.971 | 0 | 1.89
2 | CCc1nccn1C1CCCN(C(=O)c2cn3c(C)cccc3n2)C1 (stereo not drawn) | -5.71 | 10.5 | -0.577 | 8.35 | 3.6 | -9.47 | 6.04 | -0.411 | 3.19 | 15.6 | -1.12
3 | Cn1c(CN2CCCC2)nnc1C1CCCN(C(=O)C2CCOCC2)C1 (stereo not drawn) | -3.02 | 5.41 | -5.63 | 28.6 | 5.99 | 22.9 | 8.1 | 6.46 | 4.76 | 4.88 | -11.7
4 | Cc1nnc(NC(=O)NCc2cccnc2N(C)C)s1 | -3.62 | 13 | -1.32 | 4.98 | 5.24 | 4.27 | 11.2 | 4.88 | 6.8 | 21.9 | -9.15
5 | Cc1nc(C)n(CC2CCCN2CC(=O)NCCc2ccccc2)n1 (stereo not drawn) | 0.351 | 0 | 2.9 | 4.24 | 1.37 | 1.36 | 12.4 | -18.8 | 1.07 | 2.5 | -5.02
6 | COc1ccccc1C(O)CNCc1c(C(C)C)nn(C)c1N(C)C (stereo not drawn) | -5.07 | 15.6 | -1.45 | 1.4 | 1.31 | 1.07 | 4.9 | -5.4 | 11.7 | 14.6 | -10.1
7 | Cc1ccc(CN2CCc3ncnc(C4CC4)c3CC2)s1 | 1.05 | 5.33 | 5.76 | -4.5 | -5.41 | -54.3 | 6.15 | 43.3 | 8.33 | 12.5 | -7.16
8 | O=C(CCc1cccnc1)N1CCCC(n2cncn2)C1 (stereo not drawn) | -2.09 | 0 | 4.67 | 4.06 | 2.74 | 0.76 | -1.23 | -1.71 | 2.46 | -1.27 | -1.28
